Activity calls are given as the source filed them. How the source made its calls: active means hit-call score of the fitted dose curve at least 0.9, where 1 is the maximum; inactive means score below 0.9.
These compounds were tested on Transforming Growth Factor (TGFA), TGFA (gene 7039) (assay: LTEA_HepaRG_TGFA: Life Technologies and Expression Analysis (LTEA) Assay for Transforming Growth Factor (TGFA) using HepaRG (AID 2283532)). Conditions: mRNA level, 48 h; actives raise or lower the signal.
Description: LTEA_HepaRG is a cell based, multiplexed-readout assay that uses HepaRG, a human liver cell line, with measurements taken at 48 hours after chemical dosing on a 96-well plate.LTEA_HepaRG_TGFA is one of 102 assay component(s) measured in the LTEA HepaRG cell culture assay. It is a marker of Cell proliferation, survival, death.Data from the assay component LTEA_HepaRG_TGFA was analyzed into 1 endpoint. This assay endpoint, LTEA_HepaRG_TGFA, was analyzed with bidirectional fitting relative to DMSO as the negative control and baseline of activity. Using a type of inducible reporter, measures of mRNA induction for gain or loss-of-signal activity can be used to understand regulation of transcription factor activity. To generalize the intended target to other relatable targets, this assay endpoint is annotated to the growth factor intended target family, where the subfamily is EGF-like domain.
A total of 1060 chemcials from the ToxCast library were tested in eight-point concentration-response experiments. Cell culture and cytotoxicity assays were conducted at Thermo Fisher Scientific's Custom Services facility (Madison, WI). A single lot of human HepaRG cells (Thermo Fisher Scientific, Frederick, MD) was used for the cell culture experiments. 96-well format collagen type I coated plates of human HepaRG cells were prepared using established methods. Briefly, cryopreserved HepaRG cells were thawed, plated at a density of approximately 100,000 cells/well in HepaRG Thaw, Plate, and General Purpose media (HPRG770, Thermo Fisher Scientific), and incubated for 48 hours. 0.5% DMSO was selected as vehicle control to balance the requisite need of DMSO in HepaRG cultures to maintain differentiation (for example, baseline metabolism, proportions of hepatocytes vs. cholangiocytes), while enabling further hepatic receptor pathway activation (for example, PXR and CAR) in response to chemical exposure. 48 hours after plating, the culture medium was replaced with HepaRG Serum-Free Incudtion Media. Cells were exposed to each test chemical in duplicate and maintained in CO2 incubators for another 48 hours. Chemical plates were thawed to room temperature and 200x concentrations of treatment groups were prepared. 8-point conentration-reponse curves were made with the highest exposure at 100 uM, followed by half-log dilutions, all in 0.5% DMSO. Each test plate contained variouse controls, induction positive controls (1mM phenobarbital), cytotoxicity positive controls ([…] aflatoxin B1), vehicle controls (0.5% DMSO), and total lysis controls (0.5% DMSO). Cell morphology images were taken using an Essen IncuCyte FLR automated microscope, with six 96-well plates imaged in about 24 minutes. Images were captured and exported and JPEG files. Spent culture media was transfered to black-well plates for the LDH assay, and remaining media was sorted at -80 C for later use. Cells were treated with RLT buffer and frozen until shipped for gene expression analysis. Total RNA was isolated from the cell suspension in 75 uL of Buffer RLT (Qiagen, Germantown, MD 20874) by Quintiles/Expression Analysis (Durham, NC) using a custom isolation procedure. Total RNA from each plate well was transferred to a preamplification plate. Fluidigm's 96.96 Dynamic ArrayTM (Fluidigm, Amsterdam, the Netherlands) technology was used for gene expression analyses by quantitative reverse transcription polymerase chain reaction (qRT-PCR, performed by Quintiles/Expression Analysis, Durham, NC)89. Standard TaqManTM Assays (Applied Biosystems/ThermoFisher Scientific, Foster City, CA) were used to assess the expression of 93 genes selected based on their selectivity and sensitivity to important hepatic receptors known to be modulated by environmental chemicals; importance in human hepatocyte functionality; and hepatotoxicity. […]

Row | Structure (SMILES) | outcome | AC50
1 | O=C1NS(=O)(=O)c2ccccc21 | inactive | 
2 | CS(=O)(=O)c1ccc([C@@H](CC2CCCC2)C(=O)Nc2cnccn2)cc1Cl | inactive | 
3 | O=C(CCCN1CCC(O)(c2ccc(Cl)cc2)CC1)c1ccc(F)cc1 |  | 79.2 µM (active)
4 | CN(Cc1cnc2nc(N)nc(N)c2n1)c1ccc(C(=O)N[C@@H](CCC(=O)O)C(=O)O)cc1 | inactive | 
5 | CCCCC(CC)C(=O)O (stereo unspecified) | inactive | 
6 | CCCCC=O | inactive | 
7 | CCCCCCCCCCCCOS(=O)(=O)O | inactive | 
8 | OCC(CO)(CBr)CBr | inactive | 
9 | CCCCc1oc2ccccc2c1C(=O)c1cc(I)c(OCCN(CC)CC)c(I)c1 |  | 55.3 µM (active)
10 | N=C(N)c1ccc(OCCCCCOc2ccc(C(=N)N)cc2)cc1 |  | 11 µM (active)
11 | CN(C)CCOC(c1ccccc1)c1ccccc1 | inactive | 
12 | CCCCCCCCCCCCCCC | inactive | 
13 | CCC(C)c1ccccc1O (stereo unspecified) | inactive | 
14 | Cc1[nH]nc2c1N=C(c1ccccc1Cl)c1cc([N+](=O)[O-])ccc1N2 |  | 50 µM (active)
15 | CC(=O)Nc1ccc(O)cc1 | inactive | 
16 | O=C(c1ccccc1)c1ccccc1 | inactive | 
